Counter-ions that a name gives are not always drawn.
Columns and labels:
Details in all cases: 10 µM; exposure time: 3 h pre-incubation + 3 h imaging
[1] = test system: Danio rerio larvae (5 dpf); assay: startle (activity period 16 minus period 15, 20-s interval sound) minus DMSO control (percentage points); higher = stronger startle response than DMSO larvae
Procedure, shortened: (§1)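 At 28.5 °C, 5 dpf wild-type zebrafish larvae were treated with compounds (10 µM final) for 3 h ahead of and 3 h during imaging at one frame every 6 s. Tracks came from Z-LaP Tracker, discarding detections under 0.5 probability and any larva moving under 1% of the time. Each behavioural value is the difference, in percentage points, between the treated group mean and the control mean, with 48 larvae per group and 844 in the control.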

[2] = test system: Danio rerio larvae (5 dpf); assay: excitability (activity period 17 minus period 16, 1-s interval sound) minus DMSO control (percentage points); higher = more acoustic excitability than DMSO larvae
Procedure, shortened: as §1

[3] = test system: Danio rerio larvae (5 dpf); assay: combined optomotor response (time in upper well half, down vs up moving lines, periods 7-14) minus DMSO control (percentage points); higher = stronger optomotor response than DMSO larvae
[4] = test system: Danio rerio larvae (5 dpf); assay: combined upward orientation toward moving lines (periods 7-14) minus DMSO control (percentage points); higher = more orientation with moving lines than DMSO larvae
Procedure, shortened: as §1

[5] = test system: Danio rerio larvae (5 dpf); assay: habituation (activity change first vs second 5 min of 1-s interval sound, period 17) minus DMSO control (percentage points); higher = larger habituation measure than DMSO larvae
Procedure, shortened: as §1

[6] = test system: Danio rerio larvae (5 dpf); assay: 1-h baseline activity (% time moving, periods 1-6) minus DMSO control (percentage points); higher = more locomotor activity than DMSO larvae
Procedure, shortened: as §1

Work on `CCCN(CCC)S(=O)(=O)c1ccc(C(=O)O)cc1` [Probenecid] yielded a startle [1] of 0.405, an excitability [2] of 5.41 and a combined optomotor response [3] of 4.87.

For `CC[C@H](C)C(=O)O[C@H]1C[C@@H](C)C=C2C=C[C@H](C)[C@H](CC[C@@H]3C[C@@H](O)CC(=O)O3)[C@H]21` [Lovastatin], the startle [1] was -1.2, the “combined upward orientation toward moving lines” value [4] was -3.5 and the habituation [5] was -2.11. It also gave a combined optomotor response [3] of 5.24.

`COc1ccc([C@@H]2Sc3ccccc3N(CCN(C)C)C(=O)[C@@H]2OC(C)=O)cc1` [Diltiazem hydrochloride] was tested, and the startle [1] was 1.21, the “combined upward orientation toward moving lines” value [4] was -1.58 and the combined optomotor response [3] was 1.37.

For `CCOC(=O)C1=C(COCCN)NC(C)=C(C(=O)OC)C1c1ccccc1Cl` (centres undefined) [Amlodipine besylate], the “combined upward orientation toward moving lines” value [4] was 0.386 and the habituation [5] was -2.71.

In the case of `CC(C)N(CCCCOCC(=O)NS(C)(=O)=O)c1cnc(-c2ccccc2)c(-c2ccccc2)n1` [Selexipag], the excitability [2] is reported as 5.98, the “combined upward orientation toward moving lines” value [4] is reported as -4.38 and the combined optomotor response [3] is reported as 4.06.

With `Cc1ccc(N(CC2=NCCN2)c2cccc(O)c2)cc1` [Phentolamine Mesylate] the “combined upward orientation toward moving lines” value [4] was 4.89 and the combined optomotor response [3] was 7.07.

With `CN1CCC[C@@H]1CCO[C@](C)(c1ccccc1)c1ccc(Cl)cc1` [Clemastine fumarate] the excitability [2] was 12.9, the “combined upward orientation toward moving lines” value [4] was 4.64 and the combined optomotor response [3] was 7.99.

`CCc1ccc(CCOc2ccc(CC3SC(=O)NC3=O)cc2)nc1` (centres undefined) [Pioglitazone hydrochloride] was tested, and the startle [1] was -4.69, the habituation [5] was 0.765 and the combined optomotor response [3] was -1.77.

`Nc1ccn([C@@H]2O[C@H](CO)[C@@H](O)C2(F)F)c(=O)n1` [Gemcitabine hydrochloride] was tested, and the 1-h baseline activity [6] was -7.23, the startle [1] was 2.17 and the “combined upward orientation toward moving lines” value [4] was 5.82. It also gave a combined optomotor response [3] of 1.86.

With `CCCc1nc2c(C)cc(-c3nc4ccccc4n3C)cc2n1Cc1ccc(-c2ccccc2C(=O)O)cc1` [Telmisartan] the startle [1] was 2.86 and the combined optomotor response [3] was 2.86.

`O=C(O)c1cc(/N=N/c2ccc(S(=O)(=O)Nc3ccccn3)cc2)ccc1O` [Sulfasalazine] gave a 1-h baseline activity [6] of 12.5, a startle [1] of -1 and a combined optomotor response [3] of 1.33.

With `Cc1ccsc1C(=CCCN1CCC[C@@H](C(=O)O)C1)c1sccc1C` [Tiagabine hydrochloride] the “combined upward orientation toward moving lines” value [4] was 13.4 and the combined optomotor response [3] was 8.29.

Compound `CN1CCC[C@@H]1Cc1c[nH]c2ccc(CCS(=O)(=O)c3ccccc3)cc12` [Eletriptan hydrobromide] has a startle [1] of 0.814 and a combined optomotor response [3] of -0.376.

Work on `CC1=Nc2ccc(Cl)cc2S(=O)(=O)N1` [Diazoxide] yielded a startle [1] of -4.34 and a combined optomotor response [3] of 2.18.

In the case of `COc1cccc2c1C(=O)c1c(O)c3c(c(O)c1C2=O)C[C@@](O)(C(=O)CO)C[C@@H]3O[C@H]1C[C@H](N)[C@H](O)[C@H](C)O1` [Doxorubicin hydrochloride], the startle [1] is reported as 3.54, the excitability [2] is reported as 15.5 and the combined optomotor response [3] is reported as -1.96.

`C=C1[C@H](CO)[C@@H](O)C[C@@H]1n1cnc2c(=O)[nH]c(N)nc21` [Entecavir] was tested, and the “combined upward orientation toward moving lines” value [4] was -3.62, the habituation [5] was 1.2 and the combined optomotor response [3] was 3.44.

In the case of `Cc1ccc(O)c([C@H](CCN(C(C)C)C(C)C)c2ccccc2)c1` [Tolterodine L-tartrate], the 1-h baseline activity [6] is reported as 0.455, the startle [1] is reported as -5.5 and the habituation [5] is reported as -5.86. It also gave a combined optomotor response [3] of -1.96.

`C=CC(=O)N1CCC[C@@H](n2nc(-c3ccc(Oc4ccccc4)cc3)c3c(N)ncnc32)C1` [Ibrutinib] was tested, and the startle [1] was 4.43 and the combined optomotor response [3] was 5.02.

For `O=C(c1ccc(OCCN2CCCCC2)cc1)c1c(-c2ccc(O)cc2)sc2cc(O)ccc12` [Raloxifene hydrochloride], the startle [1] was 2.55, the “combined upward orientation toward moving lines” value [4] was -2.81 and the habituation [5] was -3.07. It also gave a combined optomotor response [3] of -1.27.

`COc1ccc(C[C@@H](C)NC[C@H](O)c2ccc(O)c(NC=O)c2)cc1` [Arformoterol tartrate] gave a startle [1] of -8.08 and a combined optomotor response [3] of -7.68.

`CO[C@H]1/C=C/O[C@@]2(C)Oc3c(C)c(O)c4c(O)c(c5c(nc6cc(C)ccn65)c4c3C2=O)NC(=O)/C(C)=C\C=C\[C@H](C)[C@H](O)[C@@H](C)[C@@H](O)[C@@H](C)[C@H](OC(C)=O)[C@@H]1C` [Rifaximin] showed a startle [1] of 1.18 and a combined optomotor response [3] of 2.32.

In the case of `CC(C)(C#N)c1cc(Cn2cncn2)cc(C(C)(C)C#N)c1` [Anastrozole], the “combined upward orientation toward moving lines” value [4] is reported as -0.152, the habituation [5] is reported as 6.46 and the combined optomotor response [3] is reported as -1.87.

For `CC(=O)O[C@]1(C(C)=O)CC[C@H]2[C@@H]3C=C(C)C4=CC(=O)CC[C@]4(C)[C@H]3CC[C@@]21C` [Megestrol Acetate], the startle [1] was -12.5 and the combined optomotor response [3] was -8.35.

`O=c1[nH]c(=O)n([C@H]2C[C@H](O)[C@@H](CO)O2)cc1C(F)(F)F` [Trifluorothymidine] was tested, and the “combined upward orientation toward moving lines” value [4] was -3.41 and the combined optomotor response [3] was 5.31.

For `CCOC(=O)c1ncn2c1CN(C)C(=O)c1cc(F)ccc1-2` [Flumazenil], the “combined upward orientation toward moving lines” value [4] was 2.99 and the combined optomotor response [3] was 3.13.

`Nc1nc2[nH]cc(CCc3ccc(C(=O)N[C@@H](CCC(=O)O)C(=O)O)cc3)c2c(=O)[nH]1` [Pemetrexed] gave a startle [1] of -5.08 and a combined optomotor response [3] of 1.31.

Reference: the supplement of paper PMC9950053
